The list is not random: actives were taken first. Their share in the collection is about 17%.
ClpP mod: qHTS Assay for Activators of ClpP | purified B. subtilis ClpP, FRET peptide cleavage, 20 min | Potency, µM (doses to about 57.5 µM), without a hit: at the highest dose activity change, negative = active | 340,000 tested, 1.9% active | AID 651965, 2013; active = well fitted falling curve with a large enough effect; inconclusive = small, poorly fitted or top-dose-only effect; inactive = no such curve, though single readings can be large or run the other way; note: the source files actives as falling curves though it sought activators and does not explain the sign; nearly all actives have a fitted effect of over 65% in size
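Purified B. subtilis ClpP, 10 microg/mL final in Tris/HCl pH8 with KCl, BSA, glycerol and Tween-20, cleaved an Abz/nitrotyrosine-quenched decapeptide. Fluorescence (ex 320, em 430) was read at 0 and 20 min at room temperature. Delta was normalized to 5.8 microM ADEP and DMSO/no-enzyme controls.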
DT40 TDP1 no CPT: qHTS for Inhibitors of human tyrosyl-DNA phosphodiesterase 1 (TDP1): qHTS in cells in absence of CPT; 420,000 tested, 15% active; Potency, µM (series often up to 46.2 µM), without a hit: at the highest dose activity change, negative = growth inhibition, usual class: inhibitors; AID 686978, 2013; DT40 Tdp1-/- hTDP1 cells, no CPT, ATP luminescence, 48 h; note: % is set by controls: 0 for no effect and ±100 for the full control effect; nearly all actives have a fitted effect of over 55% in size
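No-CPT arm: Tdp1-/-;hTDP1 DT40 cells (400/well) plus compounds, incubated ≥48 hr at 37 °C. Readout CellTiter-Glo luminescence.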
TDP1 block: TDP1 (human) enzyme inhibition; Q9NUW8; recombinant TDP1, AlphaScreen DNA substrate cleavage; Potency, µM (titrated, usually from 130 µM), for the others: at the highest dose activity change, negative = inhibition, most hits filed as inhibitors; 350,000 tested, 0.28% active; AID 485290; note: % is set by controls: 0 for no effect and ±100 for the full control effect; nearly all actives have a fitted effect of over 40% in size
Target sequence (Q9NUW8 whole entry, looked up): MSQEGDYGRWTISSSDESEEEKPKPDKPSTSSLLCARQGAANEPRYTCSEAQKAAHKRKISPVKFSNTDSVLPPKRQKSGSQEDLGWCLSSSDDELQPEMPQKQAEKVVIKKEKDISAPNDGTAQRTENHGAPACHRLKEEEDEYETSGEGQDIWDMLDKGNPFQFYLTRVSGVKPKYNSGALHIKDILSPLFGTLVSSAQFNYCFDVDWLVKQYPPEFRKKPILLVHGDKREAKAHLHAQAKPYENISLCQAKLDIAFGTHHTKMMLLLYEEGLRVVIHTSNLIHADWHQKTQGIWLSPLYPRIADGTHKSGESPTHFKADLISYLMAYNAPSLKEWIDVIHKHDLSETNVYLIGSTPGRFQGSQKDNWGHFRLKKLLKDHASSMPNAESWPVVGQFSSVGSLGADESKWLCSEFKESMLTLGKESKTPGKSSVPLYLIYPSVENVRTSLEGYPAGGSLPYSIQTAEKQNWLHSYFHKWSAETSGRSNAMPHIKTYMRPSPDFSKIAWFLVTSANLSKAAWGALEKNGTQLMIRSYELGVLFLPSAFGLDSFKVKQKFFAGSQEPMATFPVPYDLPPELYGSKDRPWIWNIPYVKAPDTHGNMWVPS
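AlphaScreen read-out: signal falls as enzyme removes the 3' tyrosine-FITC from a 5'-biotinylated DNA oligo (15 nM, 5 min, RT). Enzyme was E. coli-made recombinant Tdp1 at 1 nM, exposed to compound for 15 min beforehand; beads 10 ug/ml, 10 min.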
TDP1 cell CPT: growth inhibition of DT40 Tdp1-/-;hTDP1 cells with camptothecin (screen for TDP1 inhibitors). chicken DT40 Tdp1-/-;hTDP1 cells + 20 nM CPT, ATP luminescence, 48 h. 420,000 tested, 12% active. Potency, µM (top dose mostly 46.2 µM), for inactives: at the top dose activity change, negative = growth inhibition, actives largely listed as inhibitors. AID 686979; note: % is set by controls: 0 for no effect and ±100 for the full control effect; nearly all actives have a fitted effect of over 55% in size
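Cell growth measured by CellTiter-Glo luminescence after a minimum 48 h, 37 C compound exposure with 20 nM CPT in Tdp1-knockout DT40 cells stably expressing hTDP1, seeded 400/well; qHTS titration format.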
* = called active by the depositor; ? = inconclusive; nt = no result given; [ ] = another dose, or the depositor's remark. Unless noted, calls come from the whole dose curve; as a rule, active = well fitted curve in the direction sought with a large enough effect; inconclusive = small, poorly fitted or top-dose-only effect, or another doubt; inactive = no such curve, though single readings can be large; an effect the other way counts as inactive or inconclusive. Potency is the fitted concentration of half-maximal effect.

SMILES | ClpP mod | DT40 TDP1 no CPT | TDP1 block | TDP1 cell CPT
CCOC(=O)C1=CCC(c2ccc(Cl)cc2)N(S(=O)(=O)c2ccc(C)cc2)C1 (stereo not given) | -5% | 18µM* | nt | 23µM*
C/C=C(\C)C(=O)NCCN1C2=NC[C@@H](C)N2C[C@@H]1Cc1ccc(OC)cc1 | 0% | -5% | -1% | -15%
Cc1cc(C(=O)CSc2nnc(N)s2)c(C)n1CCc1ccc(Cl)cc1 | 1% | ? | 4% | 9.2µM*
Nc1ccccc1C(=O)NC1CCCNC1=O (stereo not given) | 4% | -5% | nt | 14%
Cc1ccc(C)c(NC(=O)CN(C)C(=O)c2cc3ccccc3oc2=O)c1 | -15% | 3% | -1% | 3%
Clc1cccc(Cl)c1NC1=NCCN1 | nt | -16% | 9%[56.1 µM] | -3%
CS(=O)(=O)N(CC(=O)N1CCCC1)Cc1ccc(Cl)c(Cl)c1 | 0% | ? | nt | -29%
CCOc1ccccc1N(C)C(=O)c1nn(-c2ccc(C)cc2)c(=O)c2c1c1ccccc1n2C | 1% | -13% | -2% | -6%
COc1ccc(Cl)cc1NC(=O)CN(C)CC(=O)NCc1ccc(F)cc1 | 0% | ? | 1% | ?
COc1ccc(CN2CCN(Cc3ccccc3)C(CCO)C2)cc1OC (stereo not given) | 1% | -13% | 0% | -30%
Cc1cc(Nc2cccc(Cl)c2C)n2nc(Cc3ccccc3)nc2n1 | -1% | -30% | 7% | ?
COc1ccc(CCn2c(C)c(C(C)=O)c(C(C)=O)c2C)cc1OC | -2% | 2% | 0% | 2%
COc1ccc(NC(=O)c2oc3ccc(S(=O)(=O)N4CCC5(CC4)OCCO5)cc3c2C)cc1 | -9% | ? | 8% | 16µM*
CCOC(=O)N1CCN(C/C(C)=C/c2ccccc2)CC1 | -1% | -24% | -7% | -8%
CCCCN(C)CC(O)Cn1cc(/C=C/C(=O)c2ccc(Br)cc2)c2ccccc21 (stereo not given) | 0% | 5.2µM* | -3% | 6.5µM*
COc1cccc(-c2ccc(NC(=O)C3CCCN(Cc4cnc(C)n4C)C3)cc2)c1 (stereo not given) | 0% | ? | 5%[56.1 µM] | ?
CCOC(=O)C1(CCc2ccccc2)CCN(C(=O)CCn2cncn2)CC1 | nt | -21% | 5% | 2%
CCOC(=O)[C@]12CCCC=C1N(CCC1=CCCCC1)C(=O)[C@H](CC(=O)N1CCCC1)C2 | -1% | 2.3µM* | nt | 2.1µM*
N#Cc1c2n(c(=S)n(-c3ccc(OC(F)F)cc3)c1=O)CCCCC2 | 0% | ? | 2% | -7%
Nc1nc(NCCCN2CCOCC2)nc(Nc2ccccc2F)c1[N+](=O)[O-] | nt | 16µM* | 5% | -11%
Cc1ccc2nc(-c3cccnc3)cc(C(=O)N3CCN(c4ccc([N+](=O)[O-])cc4)CC3)c2c1 | nt | 18µM* | 8% | 16µM*
CC1CCCN(Cc2nc3c(c(=O)n(C)c(=O)n3C)n2Cc2ccc(Cl)cc2)C1 (stereo not given) | -3% | -15% | 5% | -10%
CCOc1ccc(NC(=O)Nc2cc3c(cc2N2CCCCC2)n(C)c(=O)n3C)cc1 | ? | 13µM* | 2% | 12µM*
COc1cccc(C(=O)NCC(=O)N2CCN(c3ccc(C(F)(F)F)cn3)CC2)c1 | nt | 4.1µM* | -1% | 7.3µM*
CN(C)c1ccc(NC(=O)c2ccc(Cn3cc([N+](=O)[O-])cn3)cc2)cc1 | nt | ? | 7% | ?
SMILES | ClpP mod | DT40 TDP1 no CPT | TDP1 block | TDP1 cell CPT
CC(C)(C)C(=O)Nc1c2c(nn1-c1ccccc1)CSC2 | 1% | 23µM* | 1% | ?
Cc1onc(-c2ccccc2)c1C(=O)Nc1ccccc1N1CCOCC1 | -2% | ? | -5% | ?
CC1C(c2ccccc2)N(C)C(c2ccccc2)C(C)C1(O)C#Cc1ccccc1 (stereo not given) | -1% | 10µM* | 0% | 9.2µM*
O=C(NCCSCc1ccccc1)c1cc(S(=O)(=O)N2CCOCC2)ccc1F | -1% | ? | 0% | 12µM*
COc1cccc(C2c3c(ncn(-c4cccnc4)c3=N)Oc3ccc4ccccc4c32)c1 (stereo not given) | nt | nt | 2% | nt
Cc1ccc(C)c(OCC(O)CN2C(C)CCCC2C)c1 (stereo not given) | -2% | ? | 3% | 23µM*
FC(F)(F)c1cccc(-c2ccc(/C=N/Nc3nncc(-c4ccccc4)n3)o2)c1 | 1% | 9.2µM* | 1% | ?
O=C(NCCN1Cc2ccccc2OC(c2ccccc2F)C1)c1ccco1 (stereo not given) | nt | ? | nt | 13%[9.04 µM]
CCCc1c(-c2cccc(Cl)c2)ncn1CCc1ccccc1OC | 0% | 16µM* | nt | ?
CCN(CC)c1ccc(/C=N/Nc2ccc(C)cc2)c(O)c1 | -3% | 12µM* | 8% | 12µM*
CC(=O)c1cc(F)c(N2CCCC2)cc1C | -1% | 21µM* | 6% | 21µM*
O=C(OCC(=O)N1CCCCC1)c1cccc(NS(=O)(=O)c2ccccc2)c1 | -3% | -28% | 0% | -23%
Cc1ccc([N+](=O)[O-])cc1NC(=S)NC(=O)c1cccnc1 | nt | -9% | 5% | -1%
O=C(Nc1ccc(Oc2cccnc2)cc1)C1CCN(Cc2ccccc2F)CC1 | 0% | ? | 2% | ?
COc1ccc(-c2cnc(SCC(=O)Nc3cc(C)on3)n2Cc2ccco2)cc1 | -1% | ? | 11% | -17%
COc1ccccc1OCC(=O)N/N=C/C=C/c1ccc([N+](=O)[O-])o1 | 2% | 7.3µM* | 7% | 6.5µM*
COc1ccc(NC(=O)CS(=O)CC(=O)Nc2cccc3cccnc23)cc1 (stereo not given) | nt | -24% | 5% | 9%
Cc1ccc(N(CC(C)C)S(=O)(=O)c2nnc(NC(=O)C(C)C)s2)cc1 | 1% | ? | nt | ?
CC(=O)NCCC(=O)N1CCCC(C(=O)c2ccc3c4c(cccc24)CC3)C1 (stereo not given) | nt | ? | 0% | ?
CCOc1ccc(N2C(=O)CC(N)C2=O)cc1 (stereo not given) | -1% | 2.6µM* | 3% | 1.8µM*
Cc1ccc(S(=O)(=O)c2cn(Cc3ccc(F)cc3)c3cc(F)c(F)cc3c2=O)cc1 | 1% | 1% | 6% | 0%
O=S(=O)(Nc1cccc2cccnc12)c1ccccc1 | nt | 8.2µM* | 2% | 13µM*
CN(Cc1ccc(F)cc1)S(=O)(=O)c1nnc(NC(=O)c2ccc(F)cc2)s1 | -13% | 15µM* | 11% | ?
CNc1c(NS(=O)(=O)c2ccc(C3CCCCC3)cc2)c(=O)oc2ccccc12 | nt | -10% | 3% | -19%
COc1ccccc1OCCCN1CCC(C(O)(c2ccccc2)c2ccccc2)CC1 | 0% | 21µM* | nt | ?
C[C@H]1C(=O)N(C)CCN1Cc1cn(C)nc1-c1ccc(Oc2ccccc2)cc1 | nt | ? | 0% | ?
Cn1nnc2cc(NC(=O)Nc3ccccc3F)ccc21 | -27% | 16µM* | nt | ?
Cc1ccn2c(NCc3ccccc3)c(-c3cccc(SC4CCCCC4)c3)nc2c1 | ? | ? | -5% | 23µM*
